Screening results from PubChem BioAssay.
The list is not random: actives were taken first. Their share in the collection is about 3.1%.
PMP22 txn prim: modulators of PMP22 gene transcription in S16 Schwann cells | S16 Pmp22-F2sN Schwann cells, FLuc/NLuc coincidence luminescence, 24 h | AID 1508649 | Potency, µM (series often up to 57.5 µM), hits mostly inhibitors | 43,000 tested, 2% active; active = clear falling dose curves in both reporters; inconclusive = both reporters move, but less clearly or upward; inactive = either reporter flat; the % is the NLuc reporter signal
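Luminescent read-out of sequential FLuc and NLuc signals from a reporter embedded in the Pmp22 3' UTR of S16 Schwann cells, taken after 24 h compound exposure at 37C; compounds reducing both signals score as inhibitors of expression.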
mTORC1 inh: mTORC1 pathway inhibition measured by phospho-rpS6 | AID 493208 | Potency, µM (top dose mostly 38.3 µM), hits mostly inhibitors | Tsc2-/- p53-/- MEF, phospho-rpS6 immunofluorescence/PI, 24 h | 44,000 tested, 0.78% active; note: nearly all actives have a fitted effect of over 50% in size
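Tsc2-/-, p53-/- MEFs (empty-vector stable line) in DMEM + 10% FBS were treated with compounds 24 h at 37 degree Celsius, fixed, and immunostained for phospho-rpS6 (Alexa-488) with propidium iodide counterstain. Laser-scanning cytometry gave % positive cells, normalized against 7.5 nM rapamycin and DMSO.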
p53null 32C kill: kills p53 null cells at the permissive temperature; H1299-neo p53 null cells, ATP luminescence, 24 h, 32C; 55,000 tested, 0.62% active; Potency, µM (titrated, usually from 46.1 µM), most hits filed as cytotoxic; note: nearly all actives have a fitted effect of over 55% in size
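Cells lacking p53 (H1299-neo) are plated at 600 per well and allowed to settle overnight at 37C. Test compounds (up to 46 uM) are added and held 24 hours at 32C, then ATP is quantified by luminescence.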
S16 viability: toxic to S16 Pmp22-F2sN Schwann cells; 43,000 tested, 0.48% active; S16 Pmp22-F2sN Schwann cells (luciferase reporters placed in the Pmp22 gene) viability, CellTiter-Glo, 24 h; Potency, µM (doses to about 57.5 µM), hits mostly cytotoxic; note: nearly all actives have a fitted effect of over 65% in size
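S16 Schwann cells carrying the Pmp22-F2sN reporter, seeded in 1536-well format, were exposed to library compounds for 24 h at 37C. Viability was read as CellTiter-Glo luminescence after 15 min at room temperature.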
p53null 39C kill: kills p53 null cells at the nonpermissive temperature; Potency, µM (highest dose often 46.1 µM), actives largely listed as cytotoxic; 55,000 tested, 0.97% active; H1299 p53-null (neo) cells, 39C, ATPlite viability, 24 h; note: nearly all actives have a fitted effect of over 50% in size
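Concentration-response (up to 46 uM) was run for 24 h at the nonpermissive 39C on H1299-p53A138V or H1299-neo cells. ATP content was measured with ATPlite luminescence. AC50 values were Hill-modeled after normalizing between DMSO and 100 uM tamoxifen killing.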
SKOV3 invasion: blocks SKOV3ip1 adhesion and invasion in omental model. SKOV3ip1-GFP adhesion/invasion on 3D omental model, fluorescence. Potency, µM (series often up to 45.8 µM), most hits filed as inhibitors. 46,000 tested, 0.1% active. AID 1963576; note: nearly all actives have a fitted effect of over 65% in size
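A 3D layer of primary human omental fibroblasts, mesothelial cells, fibronectin and collagen I, grown 48 hr, received SKOV3ip1-GFP cells in serum-free medium plus compounds at 0.36-46 umol/L. After 2 hr RT and 16 hr 37 C, fixed adherent GFP cells were counted; normalized to DMSO and tomatine.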
Hits are given with their value; – = inactive; ? = inconclusive; · = not tested or not shown; [ ] = another dose, or the depositor's remark. Unless noted, calls come from the whole dose curve; as a rule, active = well fitted curve in the direction sought with a large enough effect; inconclusive = small, poorly fitted or top-dose-only effect, or another doubt; inactive = no such curve, though single readings can be large; an effect the other way counts as inactive or inconclusive.

SMILES	PMP22 txn prim	mTORC1 inh	p53null 32C kill	S16 viability	p53null 39C kill	SKOV3 invasion
Cc1ccc(C(N)=O)cc1Nc1nccc(-c2cn(C(C)C)c3cnccc23)n1	·	·	·	·	·	–
COc1ccc(/C=C/C(=O)Nc2ccc3nc(N4CCC(C)CC4)cc(C)c3c2)cc1OC	?	?	–	?	–	?
CN[C@@H](C)[C@H]1[C@H](O)C[C@@]2(C)[C@@H]3CC[C@H]4C(C)(C)[C@@H](NC)CC[C@@]45C[C@@]35CC[C@]12C	·	·	·	·	·	–
O=C(Cn1c(=O)n(Cc2ccccc2)c(=O)c2sc3ccccc3c21)Nc1ccccc1	?	–	?	–	–	–
CCOC(=O)c1ccc(N2C(=O)c3n[nH]c(-c4ccco4)c3C2c2ccc(C)cc2)cc1 (stereo unspecified)	?	?	–	–	?	?
CCc1ccc(C(=O)c2cn(CC(=O)Nc3ccc4c(c3)OCO4)c3ccc(Cl)cc3c2=O)cc1	?	?	–	–	?	–
CCOc1ccc(Nc2nc(Nc3ccc(OCC)cc3)nc(N3CCOCC3)n2)cc1	–	2.3µM	–	–	–	–
CC(C)(C)C(=O)Nc1ccc(-c2nc3ccc(NC(=O)C(C)(C)C)cc3[nH]2)cc1	–	?	13µM	?	4µM	?
O=C(N/N=C/c1cccs1)c1ccc2c(c1)OCO2	·	·	2.8µM	·	–[1.84 µM]	·
COc1c(C)cnc(Cn2cnc3c(Cl)nc(N)nc32)c1C	·	·	·	·	·	–
CC(C)c1ccc(Nc2c(-c3ccccn3)nc3ccccn23)cc1	14µM	–	–	8.9µM	?	?
CCN(CC)CCCCNc1nc2cc(Cl)c(Cl)cc2nc1-c1ccc(-c2cccs2)s1	·	·	·	·	·	–
CCOC(=O)c1ccc(NC(=O)c2nc(SC(C)C)ncc2Cl)cc1	?	–	–	–	–	–
COC(=O)c1c(-c2ccc(Cl)cc2)noc1N1CCN(c2ccccc2F)CC1	–	–	–	–	–	–
COc1ccnc2[nH]cc(C(=O)C(=O)N3CCN(C(=O)c4ccccc4)C[C@@H]3C)c12	·	·	·	·	·	–
CC(C)C(=O)Nc1ncc(-c2cc(C(F)F)nn2-c2c(Cl)cccc2Cl)s1	·	·	·	·	·	–
CC(C)Oc1ccc(CNC(=O)C2CCN(c3nc4ccccc4nc3C(F)(F)F)CC2)cc1	?	–	–	7.94µM	–	–
CCN(Cc1ccccc1)Cc1c(O)ccc2oc(C)c(C(=O)Nc3ccc(C)cc3C)c12	?	?	–	?	–	–
Cc1cccc(Nc2nnc(-c3ccc(C)c(S(=O)(=O)N4CCN(C)CC4)c3)c3ccccc23)c1	?	?	–	–	10µM	–
COc1ccc(Nc2nc(Nc3ccc(OC)cc3OC)nc(N3CCOCC3)n2)c(OC)c1	–	1.5µM	–	–	–	–
O=C(CCN1CCN(C(=O)OCc2cc(Cl)cc(Cl)c2)CC1)c1ccc2[nH]c(=O)oc2c1	·	·	·	·	·	–
CCOC(=O)c1cc2c(=O)n3ccccc3nc2n(Cc2ccco2)c1=NC(=O)c1c(F)cccc1Cl	15µM	–	–	?	–	–
COc1ccc(-c2cc(C(F)(F)F)nc(S(=O)(=O)CCCC(=O)Nc3ccccc3C(F)(F)F)n2)cc1OC	?	18.5µM	–	?	?	?
Cc1nn2cc(-c3ccc(OC(C)C)cc3)nc2s1	?	–	16µM	–	13µM	–
O=C(NCCc1ccccc1Cl)c1ccc2c(c1)nc1n2CCCCC1	–	–	3.2µM	–	2.5µM	?
CCOc1ccc(-c2cn3c(n2)sc2cc(C(=O)NCCCN4CCCCC4)ccc23)cc1	14µM	–	–	7.1µM	–	11µM
COc1ccc(NCc2cc3cc4c(cc3n(CC(=O)Nc3cccc(F)c3)c2=O)OCO4)cc1	?	–	–	–	–	–
